Values joined by “and” are separate entries in the source; they are usually repeats but may differ in a detail not shown here. Equal entries are not always repeated. Inconclusive results are not listed. Entries that show only a call come without a potency. Some structures have more than one record in an assay (separate samples or runs), and their calls can disagree. Active and inactive are the calls of the source. Unless noted, the call rests on the fitted dose curve; in most records, active means well fitted curve in the direction sought with a large enough effect; inconclusive means small, poorly fitted or top-dose-only effect, or another doubt; inactive means no such curve, though single readings can be large; an effect the other way counts as inactive or inconclusive.
Assays:
[1] = target: Beta-2 adrenergic receptor (Homo sapiens) (UniProt P07550); assay: qHTS validation assay of beta-arrestin-biased ligands of beta2-adrenergic receptor (AID 485366)
Method in brief: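 Tango cells expressing recombinant beta2-AR and beta-arrestin with tTA-driven luciferase, in DMEM with 1% FBS. Compounds were titrated up to 46 microM for 18 hr at 37 degrees C. Luminescence was read 15 min after substrate; curves were fitted and class-assigned.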

[2] = Quantitative high throughput screen for delayed death inhibitors of the malarial parasite plastid, 96 hour incubation (AID 488745); further: nearly all actives have a fitted effect of over 70% in size; further: potency means the concentration at half of the fitted maximal effect
Method in brief: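 Growth of reporter-bearing P. falciparum in red cells is measured after 96 h with compound, covering two erythrocytic cycles. Luminescence from the integrated luciferase serves as the growth signal.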

[3] = Quantitative high throughput screen for delayed death inhibitors of the malarial parasite plastid, 48 hour incubation (AID 488752); further: nearly all actives have a fitted effect of over 65% in size; further: potency means the concentration at half of the fitted maximal effect
Method in brief: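 One parasite generation (48 h, 37 C, 5% CO2) of luciferase-reporter P. falciparum in erythrocytes is run with test compound; decreased luminescence indicates inhibited growth.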

[4] = target: Thioredoxin reductase 1, cytoplasmic (Rattus norvegicus) (UniProt O89049); assay: qHTS Assay for Substrates of Mammalian Selenoprotein Thioredoxin Reductase 1 (TrxR1) (AID 488772);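 further: NADPH fluorescence in the first read after selenite addition and not the 8 min delta; series mostly up to about 57 µM; a drop in NADPH fluorescence below the no-compound background marks a TrxR1 substrate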
Method in brief: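 Quantitative HTS in Tris-HCl buffer at pH 7.5 with EDTA and Tween-20, using rat TrxR1, 400 uM NADPH and 400 uM selenite (final). A fall in initial NADPH fluorescence relative to background marked substrate behaviour.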

[5] = target: Thioredoxin reductase 1, cytoplasmic (Rattus norvegicus) (UniProt O89049); assay: qHTS Assay for Inhibitors of Mammalian Selenoprotein Thioredoxin Reductase 1 (TrxR1) (AID 488773); settings: Potency: inhibition;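 further: drop in NADPH fluorescence over an 8 min run after selenite addition; series mostly up to about 57 µM; nearly all actives have a fitted effect of over 40% in size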
Method in brief: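 Steps: enzyme (90 nM) plus NADPH (400 uM final), 5 min at ~22 deg C; compound added, 15 min; selenite (400 uM final) added; fluorescence followed for 8 min. Concentration-response curves derived from the normalized delta values.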

[6] = target: Flap endonuclease 1 (Homo sapiens) (UniProt P39748); assay: qHTS Validation Assay for the Inhibitors of Human Flap endonuclease 1 (FEN1) (AID 488816)
Method in brief: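 FEN1, dispensed as a 10 nM reagent, was preincubated with pin-transferred compounds for 15 min at room temperature before substrate was added (50 nM final). Plates were read at 0 and 15 min, and a four-parameter Hill equation was fitted to the concentration-response data.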

[7] = target: M-phase phosphoprotein 8 (Homo sapiens) (UniProt Q99549); assay: qHTS Validation Assay for Inhibitors for MPP8 Chromodomain Interactions with Methylated Histone Tails (AID 488949); further: nearly all actives have a fitted effect of over 55% in size; further: potency means the concentration at half of the fitted maximal effect
Method in brief: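 AlphaScreen proximity signal from streptavidin donor and Ni-chelate acceptor beads (10 ug/mL each) reported binding of MPP8 to trimethyl-K9 H3(1-18) peptide, both at 50 nM. The complex formed 30 min before a 30 min compound exposure at room temperature, in PBS pH 7.4.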

[8] = target: Chromobox protein homolog 1 (Homo sapiens) (UniProt P83916); assay: qHTS Validation Assay for Inhibitors of HP1-beta Chromodomain Interactions with Methylated Histone Tails (AID 488953); further: nearly all actives have a fitted effect of over 50% in size; further: potency means the concentration at half of the fitted maximal effect
Method in brief: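 Measured as loss of AlphaScreen luminescence from streptavidin donor and nickel acceptor beads (10 ug/mL final) bridging HP1-beta and biotin-H3(1-18)K9me3, each 50 nM. Compounds met the preassembled complex for 30 min at RT.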

[9] = target: Methanococcus maripaludis chaperonin (MmCpn) (UniProt Q6LX38); assay: High-Throughput Screening for Modulators of Cytosolic Chaperonin Activity: MmCpn Primary Screen (AID 488978);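 further: 50 nM MmCpn enzyme hydrolysing 30 µM ATP at 37 °C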
Method in brief: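 ATPase activity of 50 nM MmCpn was assayed with 30 uM ATP, 10 minutes at 37C, after a 5 min compound preincubation at room temperature. ADP production was read as HTRF emission at 590 and 665 nm.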

[10] = target: Transient receptor potential cation channel subfamily V member 1 (Homo sapiens) (UniProt Q8NER1); assay: HTS Assay for Compounds that Act as Enhancers of the Vanilloid Receptor 1 (AID 488979)
Method in brief: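 TRPV1-expressing cells loaded with Fluo-8 calcium dye; compounds added and calcium influx read kinetically for 3 min (agonist phase), then capsaicin at EC20 added and read 2 min more for enhancement. Fluorescence ex 480/em 520 nm.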

[11] = target: Thyrotropin receptor (Homo sapiens) (UniProt P16473); assay: qHTS Assay for Antagonists of the Thyroid Stimulating Hormone Receptor (AID 488980); further: series mostly up to about 58 µM
Method in brief: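 Inhibition of cAMP raised by EC80 TSH (4 nM final) was read by HTRF, with lysate cAMP competing against cAMP-d2 for cryptate antibody after 30 min at room temperature. The cells were transfected HEK293 held in phosphodiesterase inhibitor RO 20-1724 at 70 uM.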

[12] = target: D(1A) dopamine receptor (Homo sapiens) (UniProt P21728); assay: HTS Assay for Allosteric Agonists of the Human D1 Dopamine Receptor: Primary Screen for Agonists (AID 488981)
Method in brief: (§1)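 Tetracycline-induced HEK293 T-REx cells force-coupled to calcium signalling were incubated overnight at 30 C and dye-loaded at room temperature. Calcium flux over 180 s after compound addition flagged agonists; a further 180 s read after EC20 dopamine flagged potentiators.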

[13] = target: D(1A) dopamine receptor (Homo sapiens) (UniProt P21728); assay: HTS Assay for Allosteric Agonists of the Human D1 Dopamine Receptor: Primary Screen for Potentiators (AID 488982)
Method in brief: as §1

[14] = Validation screen for small molecules that induce genotoxicity in human embryonic kidney (HEK293T) cells expressing luciferase-tagged ELG1 (AID 493106)
Method in brief: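 Reporter-gene quantitative HTS in HEK293T cells carrying luciferase-tagged ELG1, whose level climbs under genotoxic stress. Compound exposure lasts 16 hr at 37 °C before luciferase detection.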

[15] = target: ATPase family AAA domain-containing protein 5 (Homo sapiens) (UniProt Q96QE3); assay: Validation screen for small molecules that inhibit ELG1-dependent DNA repair in human embryonic kidney (HEK293T) cells expressing luciferase-tagged ELG1 (AID 493107);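 further: cells co-treated with the DNA-damaging agent 5-fluorouridine alongside compound; series mostly up to about 46 µM; inhibitors lower the ELG1-luciferase luminescence signal; nearly all actives have a fitted effect of over 70% in size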
Method in brief: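 Quantitative HTS in HEK293T cells carrying luciferase-tagged ELG1, stimulated with 5-fluorouridine alongside compound for 16 hr. Loss of luciferase signal marks inhibition of ELG1 response.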

[16] = target: Thyrotropin-releasing hormone receptor (Homo sapiens) (UniProt P34981); assay: qHTS for Small Molecule Agonists and Allosteric Enhancers of Human TRH Receptor: Validation Screen for Agonists (AID 493127;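 active means calcium activation more than 3 SD above the typical response in the agonist read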;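 further: intracellular calcium rise by fluo-8 fluorescence before TRH EC20 addition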); settings: TRH receptor agonist cell assay; at 2 µM; stronger effect = higher value
Method in brief: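 Gq-coupled calcium mobilization in TRHR cells after compound addition, monitored kinetically with fluo-8 dye on an FDSS reader.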

[17] = target: D(1A) dopamine receptor (Homo sapiens) (UniProt P21728); assay: HTS Assay for Allosteric Agonists of the Human D1 Dopamine Receptor: Primary Screen for Antagonists (AID 488983);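 further: calcium flux response to an EC80 dopamine challenge measured with no-wash dye; nearly all actives have a fitted effect of over 65% in size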
Method in brief: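 Screening of inducible HEK293 T-REx D1 cells: compound first, EC80 dopamine 180 s later, each phase read kinetically for calcium over 180 s.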

Sequence of Chromobox protein homolog 1 (Homo sapiens) (P83916 whole entry, looked up): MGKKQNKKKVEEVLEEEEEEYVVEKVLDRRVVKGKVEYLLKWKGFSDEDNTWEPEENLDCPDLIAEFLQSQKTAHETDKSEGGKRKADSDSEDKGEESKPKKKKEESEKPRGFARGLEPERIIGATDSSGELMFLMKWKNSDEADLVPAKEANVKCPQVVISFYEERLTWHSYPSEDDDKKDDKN
Sequence of D(1A) dopamine receptor (Homo sapiens) (P21728 whole entry, looked up): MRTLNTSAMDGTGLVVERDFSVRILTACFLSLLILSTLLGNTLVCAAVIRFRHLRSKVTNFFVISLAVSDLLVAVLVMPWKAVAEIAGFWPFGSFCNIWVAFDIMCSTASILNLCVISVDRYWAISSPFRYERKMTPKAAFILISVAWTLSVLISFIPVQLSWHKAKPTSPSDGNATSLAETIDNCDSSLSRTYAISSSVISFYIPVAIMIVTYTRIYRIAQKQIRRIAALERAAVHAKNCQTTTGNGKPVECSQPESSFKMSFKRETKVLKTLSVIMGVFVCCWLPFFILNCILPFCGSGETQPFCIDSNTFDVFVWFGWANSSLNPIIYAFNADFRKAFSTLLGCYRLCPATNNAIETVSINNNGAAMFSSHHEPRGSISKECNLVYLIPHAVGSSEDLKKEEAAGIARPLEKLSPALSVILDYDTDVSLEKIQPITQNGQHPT
Sequence of Thyrotropin-releasing hormone receptor (Homo sapiens) (P34981 whole entry, looked up): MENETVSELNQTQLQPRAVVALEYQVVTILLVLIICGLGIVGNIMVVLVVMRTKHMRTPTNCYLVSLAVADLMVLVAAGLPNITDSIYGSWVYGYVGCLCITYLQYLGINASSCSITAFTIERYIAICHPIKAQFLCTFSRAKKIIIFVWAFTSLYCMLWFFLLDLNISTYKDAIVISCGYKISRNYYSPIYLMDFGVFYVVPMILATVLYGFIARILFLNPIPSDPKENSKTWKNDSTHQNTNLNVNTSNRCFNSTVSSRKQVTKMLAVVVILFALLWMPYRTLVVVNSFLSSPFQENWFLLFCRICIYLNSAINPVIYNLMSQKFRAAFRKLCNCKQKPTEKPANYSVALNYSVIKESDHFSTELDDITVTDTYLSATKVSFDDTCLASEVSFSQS
Sequence of M-phase phosphoprotein 8 (Homo sapiens) (Q99549 whole entry, looked up): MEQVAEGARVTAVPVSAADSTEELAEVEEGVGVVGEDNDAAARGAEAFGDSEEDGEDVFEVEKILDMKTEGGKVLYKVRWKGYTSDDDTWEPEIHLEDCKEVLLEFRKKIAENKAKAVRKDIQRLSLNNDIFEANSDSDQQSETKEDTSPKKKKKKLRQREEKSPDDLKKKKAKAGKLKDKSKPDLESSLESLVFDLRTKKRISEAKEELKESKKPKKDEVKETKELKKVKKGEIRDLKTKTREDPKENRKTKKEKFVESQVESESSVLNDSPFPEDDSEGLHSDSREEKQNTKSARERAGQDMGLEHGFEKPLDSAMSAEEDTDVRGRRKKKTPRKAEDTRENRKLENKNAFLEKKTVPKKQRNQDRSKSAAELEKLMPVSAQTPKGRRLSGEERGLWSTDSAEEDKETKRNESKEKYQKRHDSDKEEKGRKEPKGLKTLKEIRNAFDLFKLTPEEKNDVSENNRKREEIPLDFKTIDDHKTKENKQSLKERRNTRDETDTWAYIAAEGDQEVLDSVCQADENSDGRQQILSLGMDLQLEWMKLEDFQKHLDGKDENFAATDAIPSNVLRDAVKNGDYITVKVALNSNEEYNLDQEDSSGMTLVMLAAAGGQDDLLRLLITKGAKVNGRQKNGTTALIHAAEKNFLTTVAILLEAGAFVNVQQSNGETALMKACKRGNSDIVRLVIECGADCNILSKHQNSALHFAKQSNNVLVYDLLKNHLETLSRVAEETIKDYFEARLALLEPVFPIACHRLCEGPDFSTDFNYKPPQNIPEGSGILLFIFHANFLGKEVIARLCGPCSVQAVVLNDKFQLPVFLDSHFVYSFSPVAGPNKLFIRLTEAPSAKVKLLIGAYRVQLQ
Sequence of Transient receptor potential cation channel subfamily V member 1 (Homo sapiens) (Q8NER1 whole entry, looked up): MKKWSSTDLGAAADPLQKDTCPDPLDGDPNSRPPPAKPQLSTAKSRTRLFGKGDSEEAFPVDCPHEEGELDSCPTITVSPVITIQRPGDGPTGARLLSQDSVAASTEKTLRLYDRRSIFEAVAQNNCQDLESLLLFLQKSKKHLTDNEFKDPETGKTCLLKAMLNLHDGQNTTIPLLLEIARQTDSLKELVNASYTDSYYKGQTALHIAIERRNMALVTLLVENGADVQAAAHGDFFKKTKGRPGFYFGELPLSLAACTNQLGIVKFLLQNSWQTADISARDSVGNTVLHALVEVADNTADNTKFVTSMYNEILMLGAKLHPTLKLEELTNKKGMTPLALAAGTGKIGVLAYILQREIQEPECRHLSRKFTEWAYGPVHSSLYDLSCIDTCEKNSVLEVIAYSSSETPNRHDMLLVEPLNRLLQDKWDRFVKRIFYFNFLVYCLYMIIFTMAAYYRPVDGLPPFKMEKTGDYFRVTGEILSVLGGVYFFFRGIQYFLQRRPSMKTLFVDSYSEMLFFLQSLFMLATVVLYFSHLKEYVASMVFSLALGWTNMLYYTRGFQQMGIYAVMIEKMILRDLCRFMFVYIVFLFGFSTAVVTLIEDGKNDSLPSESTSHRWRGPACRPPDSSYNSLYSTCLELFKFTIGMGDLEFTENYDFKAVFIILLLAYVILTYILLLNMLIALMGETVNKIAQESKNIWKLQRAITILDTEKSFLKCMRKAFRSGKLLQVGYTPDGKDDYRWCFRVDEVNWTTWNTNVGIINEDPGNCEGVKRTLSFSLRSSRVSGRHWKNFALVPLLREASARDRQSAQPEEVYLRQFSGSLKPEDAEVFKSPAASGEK
Sequence of ATPase family AAA domain-containing protein 5 (Homo sapiens) (Q96QE3 whole entry, looked up, the tested form may be a part): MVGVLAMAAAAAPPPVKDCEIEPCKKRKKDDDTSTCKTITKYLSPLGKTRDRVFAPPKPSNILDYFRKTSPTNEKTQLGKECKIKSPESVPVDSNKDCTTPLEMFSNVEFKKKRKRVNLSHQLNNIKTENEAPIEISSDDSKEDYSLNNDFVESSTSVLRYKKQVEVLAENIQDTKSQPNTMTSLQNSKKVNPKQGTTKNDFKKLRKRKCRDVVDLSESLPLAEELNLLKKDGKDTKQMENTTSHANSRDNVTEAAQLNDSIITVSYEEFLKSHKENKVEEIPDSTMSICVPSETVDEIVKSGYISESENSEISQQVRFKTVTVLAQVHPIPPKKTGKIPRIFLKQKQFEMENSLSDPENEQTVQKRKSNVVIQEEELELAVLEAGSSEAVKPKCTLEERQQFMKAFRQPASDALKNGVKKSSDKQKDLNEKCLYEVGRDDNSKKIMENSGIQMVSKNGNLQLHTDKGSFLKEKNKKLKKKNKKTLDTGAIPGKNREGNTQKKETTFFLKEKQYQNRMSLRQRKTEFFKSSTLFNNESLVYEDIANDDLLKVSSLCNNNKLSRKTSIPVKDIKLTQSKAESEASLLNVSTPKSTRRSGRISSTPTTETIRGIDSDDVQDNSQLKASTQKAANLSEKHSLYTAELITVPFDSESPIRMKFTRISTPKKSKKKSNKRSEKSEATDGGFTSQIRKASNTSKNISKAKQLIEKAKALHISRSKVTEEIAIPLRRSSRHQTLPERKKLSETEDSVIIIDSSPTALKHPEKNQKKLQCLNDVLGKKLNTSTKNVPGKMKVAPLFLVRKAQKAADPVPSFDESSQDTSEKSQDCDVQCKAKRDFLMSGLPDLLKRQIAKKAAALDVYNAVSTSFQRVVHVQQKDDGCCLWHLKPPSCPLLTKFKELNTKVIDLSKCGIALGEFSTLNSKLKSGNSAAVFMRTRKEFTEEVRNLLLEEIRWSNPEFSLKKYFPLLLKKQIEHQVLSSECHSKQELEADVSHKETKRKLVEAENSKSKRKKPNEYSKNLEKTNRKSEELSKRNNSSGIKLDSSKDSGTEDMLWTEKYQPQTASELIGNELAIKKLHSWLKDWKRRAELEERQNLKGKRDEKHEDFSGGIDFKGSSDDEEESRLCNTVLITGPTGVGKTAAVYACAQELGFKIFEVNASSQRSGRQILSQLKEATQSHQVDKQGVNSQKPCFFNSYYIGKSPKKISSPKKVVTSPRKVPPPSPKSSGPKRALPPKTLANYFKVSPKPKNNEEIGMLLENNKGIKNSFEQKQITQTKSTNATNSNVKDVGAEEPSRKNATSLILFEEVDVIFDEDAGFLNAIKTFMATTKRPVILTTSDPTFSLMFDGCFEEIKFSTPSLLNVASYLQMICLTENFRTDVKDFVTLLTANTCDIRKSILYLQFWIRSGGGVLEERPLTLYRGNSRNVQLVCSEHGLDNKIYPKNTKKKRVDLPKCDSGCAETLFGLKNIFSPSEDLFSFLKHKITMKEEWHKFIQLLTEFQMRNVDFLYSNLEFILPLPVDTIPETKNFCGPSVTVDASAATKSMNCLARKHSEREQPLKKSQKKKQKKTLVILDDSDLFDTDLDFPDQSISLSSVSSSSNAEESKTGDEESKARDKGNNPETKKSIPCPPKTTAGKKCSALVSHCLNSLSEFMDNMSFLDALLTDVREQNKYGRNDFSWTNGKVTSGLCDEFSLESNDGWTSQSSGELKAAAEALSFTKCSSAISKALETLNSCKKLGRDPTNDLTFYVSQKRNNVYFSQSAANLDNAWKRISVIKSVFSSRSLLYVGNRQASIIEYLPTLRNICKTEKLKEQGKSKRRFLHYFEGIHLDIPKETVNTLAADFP
Sequence of Flap endonuclease 1 (Homo sapiens) (P39748 whole entry, looked up): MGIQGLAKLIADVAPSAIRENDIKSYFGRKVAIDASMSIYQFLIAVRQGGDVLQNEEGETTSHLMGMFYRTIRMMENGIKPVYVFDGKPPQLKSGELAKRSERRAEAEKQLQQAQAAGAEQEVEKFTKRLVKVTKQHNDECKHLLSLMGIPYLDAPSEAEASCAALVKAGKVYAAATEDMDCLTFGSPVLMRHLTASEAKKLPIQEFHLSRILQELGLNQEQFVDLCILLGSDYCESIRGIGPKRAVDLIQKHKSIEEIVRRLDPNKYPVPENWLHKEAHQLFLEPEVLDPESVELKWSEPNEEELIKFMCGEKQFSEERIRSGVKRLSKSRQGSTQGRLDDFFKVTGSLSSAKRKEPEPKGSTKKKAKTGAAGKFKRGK

Compound	outcome [1]	Potency [2]	Potency [3]	outcome [4]	Potency [5]	Potency [6]	Potency [7]	Potency [8]	outcome [9]	outcome [10]	outcome [11]	Potency [12]	Potency [13]	Potency [14]	Potency [15]	activation [16]	Potency [17]
COc1cc(N)c(Cl)cc1C(=O)OCCN1CCCCC1	inactive	inactive	inactive	inactive	inactive	inactive	inactive	0.006 µM (active)	inactive	inactive	inactive	inactive	inactive	inactive	inactive	-2.44% (inactive)	–
CC(=O)O[C@H]1CC2(C)[C@@H](C[C@@H](O)[C@H]3[C@@]4(C)CC[C@@H](O)[C@@H](C)[C@@H]4CC[C@@]32C)C1=C(CCC=C(C)C)C(=O)O (some centres not stated)	inactive	inactive	inactive	inactive	inactive	inactive	inactive	–	inactive	inactive	inactive	inactive	inactive	inactive	inactive	1.06% (inactive)	inactive
CCCCS(=N)(=O)CC[C@H](N)C(=O)O (some centres not stated)	inactive	inactive	inactive	inactive	inactive	inactive	–	inactive	inactive	inactive	inactive	inactive	inactive	inactive	–	-2.62% (inactive)	inactive
C=CCN1CCc2c(cc(O)c(O)c2Br)[C@@H](c2ccccc2)C1	inactive	inactive	1.85 µM (active)	inactive	inactive	inactive	inactive	44.7 µM (active)	inactive	inactive	inactive	–	inactive	inactive	–	-5.81% (inactive)	–
COC1(C2=NCCN2)COc2ccccc2O1 (configuration not stated)	inactive	inactive	inactive	inactive	inactive	inactive	inactive	–	inactive	inactive	inactive	inactive	inactive	inactive	inactive	1.62% (inactive)	inactive
NC(C(=O)N[C@@H]1C(=O)N2C(C(=O)O)=C(Cl)CS[C@H]12)c1ccccc1 (some centres not stated)	inactive	inactive	inactive	inactive	inactive	inactive	inactive	–	inactive	inactive	inactive	inactive	inactive	inactive	–	0.938% (inactive)	inactive
O=C(c1ccc2c(c1)OCCO2)N1CCCCC1	inactive	inactive	inactive	inactive	inactive	inactive	inactive	inactive	inactive	–	inactive	inactive	inactive	inactive	–	-0.312% (inactive)	inactive
COc1ccc(NC(=O)c2ccc(-c3ccc(-c4noc(C)n4)cc3C)cc2)cc1N1CCN(C)CC1	inactive	4.65 µM (active)	3.7 µM (active)	inactive	inactive	inactive	15.8 µM (active)	–	inactive	inactive	inactive	inactive	inactive	inactive	–	2.25% (inactive)	–
O=C(O)c1ccccc1Nc1cccc(OCc2ccc3ccccc3n2)c1	inactive	inactive	inactive	inactive	inactive	inactive	39.8 µM (active) and inactive	–	inactive	inactive	inactive	inactive	inactive	inactive	inactive	-5.56% (inactive)	–
O=C(O)C1=CCCN(CCON=C(c2ccccc2)c2ccccc2)C1	inactive	inactive	inactive	inactive	inactive	inactive	inactive	–	inactive	inactive	inactive	inactive	–	inactive	inactive	-3% (inactive)	–
CCCCCCCCCCCCCCC[C@H](O)[C@H](N)CO	inactive	inactive	inactive	inactive	inactive	inactive	–	89.1 µM (active)	inactive	inactive	inactive	inactive	inactive	inactive	inactive	1.44% (inactive)	inactive
Nc1ncnc2c1ncn2C1CCCC1	inactive	inactive	inactive	inactive	inactive	inactive	inactive	–	inactive	inactive	inactive	inactive	–	–	inactive	1.12% (inactive)	inactive
CN(C)C(=O)/N=N/C(=O)N(C)C	inactive	inactive	inactive	inactive	inactive	inactive	31.6 µM (active) and inactive	20 µM (active)	inactive	inactive	inactive	inactive	inactive	inactive	–	0.75% (inactive)	inactive
COc1cc(CC(=O)O)ccc1O	inactive	inactive	inactive	inactive	inactive	inactive	inactive	0.006 µM (active)	inactive	inactive	inactive	inactive	inactive	inactive	–	0.125% (inactive)	–
Cc1ccc([N+](=O)[O-])cc1S(=O)(=O)N(C)C	inactive	inactive	inactive	inactive	inactive	inactive	inactive	inactive	inactive	inactive	inactive	inactive	–	inactive	inactive	1.19% (inactive) and 0.125% (inactive)	inactive
CNc1cc(NS(=O)(=O)c2ccc(N)cc2)nc(NC)n1	inactive	inactive	inactive	inactive	inactive	inactive	inactive	–	inactive	inactive	inactive	inactive	inactive	inactive	–	0.25% (inactive)	inactive

From PubChem BioAssay (NCATS)
